Data: PubChem BioAssay
Calls of active or inactive are those of the source.

What was measured:
[1] = test system: Plasmodium falciparum Sir2 (PF13_0152, Sir2A); assay: pfSir2 binders on small-molecule microarrays, primary screen, biochemical, small-molecule microarray, 635 nm fluorescence (AID 1098); conditions: small-molecule microarray binding, fluorescence 635 nm; higher = more signal;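 note: score merges spot fluorescence intensity with its signal-to-noise ratio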
[2] = small-molecule microarray binders of probe aDKK1, primary screen, biochemical, biotinylated probe, 635/667 nm fluorescence (AID 1099); conditions: higher = more signal;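 note: score merges 667nm spot fluorescence with signal to noise across triplicate slides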
[3] = small-molecule microarray binders of probe aCHRDL2, primary screen, biochemical, biotinylated probe, 635/667 nm fluorescence (AID 1100); conditions: higher = more signal
[4] = splicing luciferase reporter signal modulators, primary screen, spliceosome inhibition project, cell-based, HEK293, splice +/- reporter (AID 1101); conditions: luminescence, 24 h, higher = more signal, called active from +8 up or from −8 down;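 note: HEK293 cells carrying a splicing-competent luciferase reporter gene; test concentration not given here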
[5] = target: Fibroblast growth factor 10 (Homo sapiens) (UniProt O15520); assay: FGF10 binders on small-molecule microarrays, primary screen, biochemical, small-molecule microarray, 635 nm fluorescence (AID 1102); conditions: FGF10 binding, fluorescence 635 nm, higher = more signal
[6] = test system: glycogen synthase kinase-3 (GSK3A per assay name; protocol says GSK3B); assay: GSK3 binders on small-molecule microarrays, primary screen, biochemical, small-molecule microarray, 635 nm fluorescence, GSK3A (AID 1103); conditions: small-molecule microarray binding, fluorescence 635 nm; higher = more signal; note: the record names both GSK3A and GSK3B
[7] = target: Epidermal growth factor receptor (Homo sapiens) (UniProt P00533); assay: EGFR binders on small-molecule microarrays, primary screen, biochemical, small-molecule microarray, 635 nm fluorescence (AID 1104); conditions: EGFR binding, higher = more signal;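 note: score merges 667 nm emission intensity with spot signal to noise over triplicate slides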
[8] = target: Follistatin-related protein 3 (Homo sapiens) (UniProt O95633); assay: FSTL3 binders on small-molecule microarrays, primary screen, biochemical, small-molecule microarray, 635 nm fluorescence (AID 1105); conditions: FSTL3 binding, higher = more signal;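 note: score merges emission near 667 nm and signal to noise per printed spot across three slides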
[9] = target: Dickkopf-related protein 1 (Homo sapiens) (UniProt O94907); assay: DKK1 binders on small-molecule microarrays, primary screen, biochemical, small-molecule microarray, 635 nm fluorescence scan (AID 1106); conditions: DKK1 binding, higher = more signal;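 note: score merges emission near 667 nm with signal to noise over three replicate slides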
[10] = test system: Inhibin beta A chain (activin A); assay: INHBA (activin A) binders on microarrays, primary screen, biochemical, small-molecule microarray, 635 nm fluorescence scan (AID 1107); conditions: small-molecule microarray binding, higher = more signal;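 note: mouse activin A protein probed at 4.33 µg/mL on printed slides; score merges bound-protein fluorescence near 667 nm with spot signal-to-noise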
[11] = test system: Human papillomavirus type 1a protein E7 (residues 44-93); assay: HPV1a E7 fragment binders on microarrays, primary screen, biochemical, small-molecule microarray, residues 44-93, 635 nm fluorescence (AID 1108); conditions: small-molecule microarray binding, fluorescence 635 nm; higher = more signal;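 note: E7 fragment applied at 1 µg/mL in TBST for 1 h at 4 C; score combines spot fluorescence with its signal to noise ratio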
[12] = modulators of HCV replicon luciferase signal, primary screen, HCV replication inhibitor project, Huh7 cells, luciferase reporter (AID 1109); conditions: 48 h, higher = more signal;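 note: huh7 hepatoma cells harbouring a luciferase neomycin HCV replicon reporter; luciferase luminescence as measure of HCV replicon replication; test concentration not given here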
[13] = target: Left-right determination factor 2 (Homo sapiens) (UniProt O00292); assay: LEFTY2 binders on small-molecule microarrays, primary screen, biochemical, small-molecule microarray, 635 nm fluorescence scan (AID 1110); conditions: LEFTY2 binding, higher = more signal
[14] = target: Calmodulin-1 (Homo sapiens) (UniProt P0DP23); assay: CALM1 binders on microarrays, EGTA buffer, profiling panel, biochemical, small-molecule microarray, Cy5-labelled CALM1 (AID 1111); conditions: Cy5-CALM1 binding fluorescence, higher = more signal;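 note: labelled calmodulin applied in Tris saline Tween buffer holding calcium plus EGTA and DTT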
[15] = target: Calmodulin-1 (Homo sapiens) (UniProt P0DP23); assay: calcium-bound CALM1 binders on microarrays, profiling panel, artefact control for SMM control-protein annotation, biochemical, small-molecule microarray, Cy5-labelled CALM1, plus calcium (AID 1112); conditions: Cy5-CALM1 binding fluorescence, higher = more signal;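 note: score merges spot fluorescence with signal to noise from triplicate slides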
[16] = small-molecule microarray binders of probe aWnt5a, primary screen, biochemical, biotinylated probe, 635/667 nm fluorescence (AID 1113); conditions: higher = more signal;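 note: score merges 667 nm fluorescence intensity with signal-to-noise per printed feature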
[17] = small-molecule microarray binders of probe aShh, primary screen, biochemical, biotinylated probe, 635/667 nm fluorescence (AID 1114); conditions: higher = more signal;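 note: probe is biotin-labelled aShh protein from a stem cell growth factor screen; measures binding of labelled protein to compounds printed on the slide; score merges feature fluorescence at 667 nm with signal-to-noise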
[18] = small-molecule microarray binders of probe aNog, primary screen, biochemical, biotinylated probe, 635/667 nm fluorescence (AID 1115); conditions: higher = more signal;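 note: probe is biotinylated aNog protein used at 0.15 µg/mL for 1 h at 4 C; z-score combines 667 nm fluorescence of each spot with its signal to noise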
[19] = target: Torsin-1A-interacting protein 1 (Homo sapiens) (UniProt Q5JTV8); assay: LAP1 binders from COS7 cell lysate, primary screen, small-molecule microarray, 635/667 nm fluorescence (AID 1116); conditions: COS7-hLAP1 lysate binding, 635 nm fluorescence, higher = more signal
[20] = target: Alpha-bungarotoxin (Bungarus multicinctus) (UniProt P60615); assay: alpha-bungarotoxin binders on microarray, profiling panel, artefact control for SMM control protein annotation, biochemical, small-molecule microarray, Alexa647 label, 635/667 nm fluorescence (AID 1117); conditions: alpha-BTX-A647 binding fluorescence, higher = more signal
Chain of Alpha-bungarotoxin (Bungarus multicinctus) (P60615 whole entry, looked up): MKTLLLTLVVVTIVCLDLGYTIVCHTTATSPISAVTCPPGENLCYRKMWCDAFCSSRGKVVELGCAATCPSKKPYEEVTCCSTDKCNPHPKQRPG

Chain of Follistatin-related protein 3 (Homo sapiens) (O95633 whole entry, looked up): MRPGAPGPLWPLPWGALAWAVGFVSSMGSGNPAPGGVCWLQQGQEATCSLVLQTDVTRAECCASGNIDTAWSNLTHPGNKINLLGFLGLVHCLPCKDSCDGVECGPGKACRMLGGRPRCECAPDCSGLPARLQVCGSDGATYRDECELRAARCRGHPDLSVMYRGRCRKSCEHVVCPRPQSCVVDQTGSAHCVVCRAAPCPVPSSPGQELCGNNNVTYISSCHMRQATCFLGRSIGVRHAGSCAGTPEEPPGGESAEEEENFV
Chain of Fibroblast growth factor 10 (Homo sapiens) (O15520 whole entry, looked up): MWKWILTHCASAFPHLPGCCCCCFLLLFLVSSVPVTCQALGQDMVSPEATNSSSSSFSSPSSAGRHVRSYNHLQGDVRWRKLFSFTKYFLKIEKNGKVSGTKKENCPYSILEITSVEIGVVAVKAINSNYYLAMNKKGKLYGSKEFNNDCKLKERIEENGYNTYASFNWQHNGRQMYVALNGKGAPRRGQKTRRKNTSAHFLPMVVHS
Chain of Torsin-1A-interacting protein 1 (Homo sapiens) (Q5JTV8 whole entry, looked up): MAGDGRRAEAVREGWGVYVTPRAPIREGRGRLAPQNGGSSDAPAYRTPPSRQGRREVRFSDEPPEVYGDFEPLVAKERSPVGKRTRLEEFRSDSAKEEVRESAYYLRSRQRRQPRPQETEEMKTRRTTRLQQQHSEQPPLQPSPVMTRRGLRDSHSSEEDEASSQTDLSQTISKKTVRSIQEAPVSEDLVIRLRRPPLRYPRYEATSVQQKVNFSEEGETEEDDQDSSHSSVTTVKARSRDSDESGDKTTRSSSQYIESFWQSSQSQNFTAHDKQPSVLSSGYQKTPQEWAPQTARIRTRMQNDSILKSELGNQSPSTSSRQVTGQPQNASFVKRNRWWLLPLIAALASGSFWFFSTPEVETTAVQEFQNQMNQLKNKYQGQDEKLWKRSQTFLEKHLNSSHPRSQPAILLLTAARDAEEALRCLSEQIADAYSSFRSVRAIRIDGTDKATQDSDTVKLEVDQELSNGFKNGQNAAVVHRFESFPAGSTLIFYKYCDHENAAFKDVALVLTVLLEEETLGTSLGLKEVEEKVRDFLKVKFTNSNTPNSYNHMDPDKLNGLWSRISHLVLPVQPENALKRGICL
Chain of Left-right determination factor 2 (Homo sapiens) (O00292 whole entry, looked up): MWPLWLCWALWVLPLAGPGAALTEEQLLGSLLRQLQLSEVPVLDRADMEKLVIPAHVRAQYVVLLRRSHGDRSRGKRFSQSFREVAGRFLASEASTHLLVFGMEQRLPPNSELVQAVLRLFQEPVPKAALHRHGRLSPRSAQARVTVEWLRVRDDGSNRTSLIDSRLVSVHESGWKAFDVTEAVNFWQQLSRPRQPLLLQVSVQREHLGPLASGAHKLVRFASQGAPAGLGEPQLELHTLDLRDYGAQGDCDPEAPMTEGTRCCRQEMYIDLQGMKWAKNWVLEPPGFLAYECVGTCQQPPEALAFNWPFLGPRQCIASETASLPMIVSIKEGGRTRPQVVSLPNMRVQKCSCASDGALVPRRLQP
Chain of Dickkopf-related protein 1 (Homo sapiens) (O94907 whole entry, looked up): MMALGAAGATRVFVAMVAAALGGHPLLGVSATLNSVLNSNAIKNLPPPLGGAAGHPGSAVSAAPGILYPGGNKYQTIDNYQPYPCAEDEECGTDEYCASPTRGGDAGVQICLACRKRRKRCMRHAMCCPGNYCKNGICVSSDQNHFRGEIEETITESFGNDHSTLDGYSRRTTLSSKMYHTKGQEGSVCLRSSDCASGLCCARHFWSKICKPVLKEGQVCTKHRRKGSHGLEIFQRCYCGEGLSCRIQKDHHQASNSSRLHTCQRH
Chain of Epidermal growth factor receptor (Homo sapiens) (P00533 whole entry, looked up): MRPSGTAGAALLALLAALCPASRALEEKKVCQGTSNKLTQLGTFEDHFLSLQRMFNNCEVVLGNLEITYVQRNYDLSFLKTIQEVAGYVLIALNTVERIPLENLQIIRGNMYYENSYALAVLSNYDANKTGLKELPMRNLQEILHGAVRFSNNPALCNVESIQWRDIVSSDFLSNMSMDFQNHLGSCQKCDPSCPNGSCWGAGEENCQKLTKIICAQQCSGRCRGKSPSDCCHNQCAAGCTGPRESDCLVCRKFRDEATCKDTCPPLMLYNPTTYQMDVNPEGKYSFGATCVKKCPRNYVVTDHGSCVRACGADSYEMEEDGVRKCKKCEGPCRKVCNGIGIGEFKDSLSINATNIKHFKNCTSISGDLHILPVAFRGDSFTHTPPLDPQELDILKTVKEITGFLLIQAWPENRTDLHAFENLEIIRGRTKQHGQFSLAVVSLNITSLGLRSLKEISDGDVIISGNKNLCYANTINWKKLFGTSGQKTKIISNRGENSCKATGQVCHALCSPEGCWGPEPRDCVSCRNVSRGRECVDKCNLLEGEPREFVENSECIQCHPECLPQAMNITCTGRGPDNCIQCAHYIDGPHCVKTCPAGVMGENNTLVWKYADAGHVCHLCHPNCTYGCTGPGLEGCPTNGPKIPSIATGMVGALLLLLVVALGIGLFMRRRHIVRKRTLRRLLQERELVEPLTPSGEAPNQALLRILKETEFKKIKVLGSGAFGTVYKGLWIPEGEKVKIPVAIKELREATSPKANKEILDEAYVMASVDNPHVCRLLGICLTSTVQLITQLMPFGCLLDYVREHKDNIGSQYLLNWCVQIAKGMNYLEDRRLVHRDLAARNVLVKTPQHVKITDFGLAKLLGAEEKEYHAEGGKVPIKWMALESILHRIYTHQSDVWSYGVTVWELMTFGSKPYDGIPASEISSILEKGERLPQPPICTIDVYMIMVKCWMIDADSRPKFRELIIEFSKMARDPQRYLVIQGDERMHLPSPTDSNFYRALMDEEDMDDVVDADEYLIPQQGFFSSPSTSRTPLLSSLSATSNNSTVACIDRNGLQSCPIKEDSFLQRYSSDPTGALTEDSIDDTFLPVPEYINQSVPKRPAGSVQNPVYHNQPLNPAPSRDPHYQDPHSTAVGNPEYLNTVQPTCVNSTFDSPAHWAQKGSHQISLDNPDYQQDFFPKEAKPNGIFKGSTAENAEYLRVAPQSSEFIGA

| Compound | composite z-score [1] | composite z-score [2] | composite z-score [3] | z-score [4] | composite z-score [5] | composite z-score [6] | composite z-score [7] | composite z-score [8] | composite z-score [9] | composite z-score [10] | composite z-score [11] | z-score [12] | composite z-score [13] | composite z-score [14] | composite z-score [15] | composite z-score [16] | composite z-score [17] | composite z-score [18] | composite z-score [19] | composite z-score [20] |
| --- | --- | --- | --- | --- | --- | --- | --- | --- | --- | --- | --- | --- | --- | --- | --- | --- | --- | --- | --- | --- |
| O=C1NC(=O)C2C1C=CC(C(O)c1ccco1)N2Nc1ccc(Cl)cc1Cl (stereo not given) | 0.029 | 0.549 | 0.609 | 0.545 (inactive) | -0.0176 | 0.109 | -0.301 | 0.799 | -0.0083 | 1.39 | 0.478 | -0.664 | -0.39 | 0.317 | 0.381 | -0.152 | 0.111 | -0.3 | 0.478 | 0.396 |
| C=CCOC(=O)[C@@]1(Cc2ccccc2)C[C@H]2CO[C@H](c3ccc(OC)cc3)N2C1=O | 0.335 | -0.0298 | -0.0084 | -0.543 (inactive) | 0.25 | -0.0535 | 0.201 | 0.2 | 0.286 | 0.351 | 0.206 | -0.938 | 0.283 | -0.388 | -0.659 | -0.0846 | -0.0035 | -0.118 | 0.574 | 0.352 |
| CCCC[C@@H]1C[C@H]1[C@@H](NC(=O)c1cccs1)c1ccccc1C(F)(F)F | 0.67 | 0.445 | 0.49 | -0.701 (inactive) | -0.0251 | 1.23 | -0.531 | -0.697 | -0.291 | 0.978 | 1.39 | 0.758 | -0.363 | 1.72 | 0.763 | -0.001 | 0.663 | 1.52 | 0.582 | 0.881 |
| CCOC(=O)C[C@H]1[C@H](OC(=O)c2ccc(-c3ccccc3)cc2)[C@@H](NC(=O)CC(C)C)c2cc(OCCCO)ccc2N1C(=O)c1ccc2ccccc2n1 | 0.988 | -0.239 | -0.39 | -0.725 (inactive) | 0.636 | 0.0685 | 0.239 | 0.47 | 0.273 | 0.0746 | 0.903 | -1.3 | 0.218 | 0.326 | -0.631 | -0.0678 | 0.0723 | 0.39 | -0.289 | 0.0623 |
| Cc1ccc(S[C@]2(C(=O)NCC(F)(F)F)CC(=O)N(Cc3cc(C(F)(F)F)cc(C(F)(F)F)c3)[C@@H]2c2ccc(CO)cc2I)cc1 | 1.4 | -0.647 | 1.02 | -0.719 (inactive) | -1.03 | -0.466 | -0.552 | 0.0535 | -1.26 | 0.948 | -0.886 | -0.964 | -0.868 | -0.364 | 0.0808 | -0.231 | -0.0035 | -0.426 | -0.152 | -0.379 |
| CC(CO)N1C(=O)[C@@H]2[C@H]3C(=O)OCC=C[C@H]3OC23C=CCN(Cn2nnc4ccccc42)C(=O)[C@@H]13 (stereo not given in full) | 0.996 | -0.162 | 0.238 | 1.12 (inactive) | -0.78 | -0.778 | -1.29 | -1.13 | -0.586 | 0.647 | -0.931 | 0.0368 | -1.4 | -0.196 | 0.0507 | -0.13 | -0.117 | 0.0517 | -0.607 | -0.975 |
| COc1ccc(CCNC(=O)[C@@]2(Cc3ccccc3I)c3ccccc3C(=O)N(C3CCCCC3)[C@H]2c2ccc(CO)cc2)cc1 | 1.41 | 0.0563 | 0.58 | -1.17 (inactive) | -0.277 | 0.302 | -0.354 | 0.123 | -0.41 | 0.272 | 1.3 | -3.2 | -0.425 | 0.902 | 0.609 | -0.0721 | -0.0626 | -0.158 | 0.0805 | 0.678 |
| [N-]=[N+]=Nc1ccccc1C[C@@]1(C(=O)N2CCOCC2)N=C(c2ccc(OCCCO)cc2)O[C@@H]1c1ccccc1 | 0.816 | 1.46 | 0.59 | -0.818 (inactive) | 1.36 | 1.31 | 0.577 | 1.25 | -0.0771 | -0.431 | 1 | -1.57 | -0.0238 | 1.37 | -0.258 | 0.291 | 0.771 | -0.738 | 1.43 | 1.39 |
| Cc1ccc(NN2C(C(O)c3c(F)cccc3Cl)C=CC3C(=O)N(C4CCCCC4)C(=O)C32)cc1 (stereo not given) | 0.338 | 0.827 | 1.07 | -1.19 (inactive) | 0.425 | 1.3 | -0.184 | 0.716 | -0.258 | 1.32 | 0.51 | -1.26 | -0.348 | 1.96 | 1.14 | -0.0179 | 0.261 | 1.22 | 0.983 | 1.93 |
| COc1ccc(C#Cc2ccc3c(c2)[C@]2(C(=O)N3)[C@H](c3ccc(O)cc3)N3[C@H](c4ccccc4)[C@H](c4ccccc4)OC(=O)[C@H]3[C@@H]2C(=O)Nc2nc3ccccc3s2)cc1 | 1.48 | 0.223 | 0.342 | -0.793 (inactive) | 1.28 | 1.31 | 0.45 | 1.2 | 0.775 | -0.604 | 1.26 | -1.13 | 0.739 | 1.11 | 0.495 | -0.0685 | -0.0813 | 0.352 | 1.22 | 1.25 |
| CCCN1C(=O)[C@@]2(Cc3ccccc31)N=C(c1ccc(OCCCO)cc1)O[C@H]2c1ccccc1 | 1.48 | 0.402 | 0.949 | -1.46 (inactive) | 0.988 | 1.23 | -0.286 | 0.191 | 0.335 | 0.873 | 1.41 | -2.52 | -0.256 | 0.354 | -0.29 | 0.0857 | 0.123 | 0.587 | 1.28 | 1.17 |
| COC(=O)C1=CC(CCCO)=CC(c2cccs2)N(Cc2cccc(OC(F)(F)F)c2)C=C1C(=O)OC (stereo not given) | 0.0898 | 0.524 | 0.574 | 0.955 (inactive) | 0.67 | 1.09 | 0.179 | 0.989 | -0.149 | 1.09 | 0.91 | -1.88 | 0.151 | 2.05 | 0.804 | -0.0194 | 0.0121 | 0.145 | 2.41 | 1.02 |
